Screening data deposited in PubChem by National Center for Advancing Translational Sciences (NCATS).
PNC inhibitor: perinucleolar compartment assembly inhibition. PC3M PTB-GFP, PNC prevalence imaging, 16 h; stronger effect = lower value. activity change (PNC), negative = inhibition, % at 10 µM. 3.1% of 140,000 active. AID 2417;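 active = readout at or below -70, meaning at least 70% loss of cells showing the perinucleolar compartment, a nuclear body marking cancer cells; inconclusive = readout between -30 and a set limit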;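 also: plate controls were DMSO wells for no effect and camptothecin positive control wells for full effect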
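Compounds are pinned in duplicate onto adhered PC3M cells stably expressing GFP-tagged PTB and incubated 16 h at 37 C. Cells are then fixed, nuclei stained with Hoechst, and PNC-positive cells counted.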
IMPase Li cell: membrane-permeable IMPase blocker, potentiated with lithium. CHO-M1 cells, IP1 TR-FRET (IP-One), carbachol + lithium. Potency, µM (series often up to 59.4 µM), without a hit: at the highest dose activity, negative = IMPase inhibition, usual class: inhibitors. 0.35% of 210,000 active. AID 1457; active = well fitted inhibition curve with a large enough effect; inconclusive = small, poorly fitted or top-dose-only effect; inactive = no such curve, though single readings can be large or run the other way;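 also: IP1 builds up when IMPase is blocked and the TR-FRET signal falls; potency is read from the fitted curve at half-maximal effect; plate controls were basal vehicle for no effect and high inhibitor control for full effect; nearly all actives have a fitted effect of over 50% in size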
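CHO-M1, 2000 cells/well, 16–30 h culture; cpd + low Li+, 30 min 37C; lysis with d2-IP1/Eu-anti-IP1 Ab, 10 min RT; TR-FRET 665/620 ratio and 620 channel; AC50 via Hill.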
HPGD inh: HPGD (human) dehydrogenase inhibition | P15428 | purified HPGD, NADH fluorescence kinetic, PGE2 substrate | Potency, µM, without a hit: top-dose activity change, negative = inhibition, actives largely listed as inhibitors | 4.3% of 150,000 active | AID 894; also: potency is read from the fitted curve at half-maximal effect
Target sequence (P15428 whole entry, looked up): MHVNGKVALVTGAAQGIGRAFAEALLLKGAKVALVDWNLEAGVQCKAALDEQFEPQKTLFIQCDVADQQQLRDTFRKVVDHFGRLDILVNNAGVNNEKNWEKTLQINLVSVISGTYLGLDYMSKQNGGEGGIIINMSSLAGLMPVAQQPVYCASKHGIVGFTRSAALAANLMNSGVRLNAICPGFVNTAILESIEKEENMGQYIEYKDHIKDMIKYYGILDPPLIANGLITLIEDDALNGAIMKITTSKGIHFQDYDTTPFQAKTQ
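NADH formation kinetics: reaction with 30 uM PGE2 and 1 mM NAD+ (final), 20 nM enzyme, Tris-HCl pH 8 with Tween 20, after 15 min compound preincubation at room temperature. Fluorescence change, last versus first of five reads.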
ALDH1A1 inh: ALDH1A1 (human) enzyme inhibition; Purified ALDH1A1, NADH fluorescence, propionaldehyde substrate; P00352; Potency, µM (series often up to 75.3 µM), without a hit: top-dose activity, negative = inhibition, most hits filed as inhibitors; 7.3% of 220,000 active;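 also: potency is read from the fitted curve at half-maximal effect; plate controls were no enzyme wells and a reference inhibitor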
IMPase inh: IMPase inhibition in cells; inhibition (IP1 accumulation), % at 46.1 µM; CHO-M1 cells, IP1 accumulation, HTRF TR-FRET ratio; 120,000 tested, under 10 active; AID 901; P97697; active = well fitted curve in the direction sought with a large enough effect in the signal ratio, not every such curve was filed as active; inconclusive = small, poorly fitted or top-dose-only effect, or a change in a side signal; inactive = no such curve, though single readings can be large or run the other way; the % refers to the signal ratio;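 also: cells stimulated with carbachol in lithium chloride buffer; plate controls were DMSO basal wells for no effect and reference inhibitor wells for full effect; higher means more IMPase inhibition seen as more IP1 and lower FRET ratio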
Target sequence (P97697 whole entry, looked up): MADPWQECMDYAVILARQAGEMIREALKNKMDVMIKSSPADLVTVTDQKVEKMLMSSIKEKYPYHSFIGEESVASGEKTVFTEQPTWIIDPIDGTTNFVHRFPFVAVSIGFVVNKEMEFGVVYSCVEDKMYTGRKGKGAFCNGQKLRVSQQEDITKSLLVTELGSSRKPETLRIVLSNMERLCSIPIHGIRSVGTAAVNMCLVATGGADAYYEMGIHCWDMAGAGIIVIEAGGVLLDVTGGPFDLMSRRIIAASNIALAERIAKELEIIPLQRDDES
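Measured: the HTRF emission ratio (665/620 nm) plus the 620 nm donor channel, each fitted to the Hill equation to give AC50. Cells were CHO-M1 given compounds up to 46 uM and a 30 min carbachol stimulation at 37C.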
Numbers without * were called inactive; ? = inconclusive; / = no result shown; [ ] = dose if it differs, or a comment. An excerpt weighted towards active compounds, which were near 11% of everything screened. Unless noted, calls follow the shape of the dose curve; as a rule, active = well fitted inhibition curve with a large enough effect (not every such curve was filed as active); inconclusive = small, poorly fitted or top-dose-only effect, or another doubt; inactive = no such curve, though single readings can be large or run the other way. Unless noted, % is scaled to controls: 0 for no effect and ±100 for the full control effect.

SMILES	PNC inhibitor	IMPase Li cell	HPGD inh	ALDH1A1 inh	IMPase inh
CS(=O)(=O)N1CCc2cc(-c3csc(NC(=O)Cc4ccccc4)n3)ccc21	-119*	16%	-4%	?	10
Cc1c(C)n(CCC#N)c2ccccc12	-9	-1%	-11%	6%	/
Cn1c(=O)c([N+](=O)[O-])c(NCC(O)c2ccccc2)c2ccccc21 (centres undefined)	-22	-6%	25µM*	?	/
CCOC(=O)/C(C#N)=C1\CC2CCC1(C)C2(C)C (centres undefined)	/	14%	/	13µM*	/
CCN(CC)CCNC(=O)c1c(O)c2cc(OC)c(OC)cc2[nH]c1=O	-119*	2%	-28%	?	-2
COC(=O)CCCC1=CC2=C(c3ccccc3)C(=O)C(C)(OC(=O)C3CCCC3)C(=O)C2=CN1CCCOC(C)C (centres undefined)	/	4%	-15%	?	/
CCOP(=O)(c1ccc(N(C)C)cc1)C(O)c1ccccc1 (centres undefined)	-1	30%[38.3 µM]	-8%	0%	-1
CSc1ccc(S(=O)(=O)Nc2ccc(OCC(=O)N3CCOCC3)cc2)cc1	/	2%	/	13µM*	/
COc1ccc(CC(=O)N2CCN=C2SCc2cccc([N+](=O)[O-])c2)cc1	/	15%	/	?	/
COCc1nnc(NC(=O)CSCc2ccccc2)s1	76	-8%[38.3 µM]	?	18µM*	12
CCCn1c(-c2ccc(F)cc2)nc2c(NCCCCN(C)C)nc(C)nc21	/	4%	?	?	/
CCn1c(=O)c([N+](=O)[O-])c(NCCN(C)C)c2ccccc21	/	-3%	/	11µM*	/
Cc1sccc1C1C(C#N)=C(N)SC(N)=C1C#N	19	?	-16%	10µM*	?
O=C1CN(C(=O)COc2ccccc2F)c2ccccc2N1	30	-1%	-20%	18µM*	/
COc1ccc2[nH]c(-c3ccc(C)cc3)cc(=O)c2c1	37	-3%	?	?	/
CCN(CC)S(=O)(=O)c1ccc(N2CCN(S(=O)(=O)c3ccc4c(c3)OCCO4)CC2)nc1	-91*	27%[38.3 µM]	18%	-6%	-5
Cc1noc(C)c1COC(=O)c1ccc2c(c1)OCO2	19	-11%[38.3 µM]	-24%	-16%	15
CC(NS(=O)(=O)c1ccc(Br)cc1)C(=O)NCc1ccco1 (centres undefined)	/	3%	/	?	/
C[C@@H](Cc1ccccc1)Nc1ncnc2c1ncn2[C@@H]1O[C@@H](CO)[C@H](O)[C@@H]1O	/	/	/	/	0
Cc1ccc([N+](=O)[O-])c(N)c1	/	6%	-4%	-6%	/
C=CCOC(=O)C(C(C)=O)C(NC(=O)OC)c1ccc2ccccc2c1 (centres undefined)	/	/	/	4%[13.5 µM]	/
Cn1c(SCC(=O)c2ccc(F)cc2)nnc1-c1ccccc1N	9	-10%[38.3 µM]	-14%	-9%	3
CCOc1cc2c3c(c1)C(C)CC(C)(C)N3C(=O)C2=O (centres undefined)	15	12%[38.3 µM]	-10%	0.4µM*	-3
Cc1c(C(=O)O)oc2ccc(S(=O)(=O)NC3CCCCCCC3)cc12	-113*	-1%	-27%	?	/
CS(=O)(=O)C1=NSC2=NC(=O)/C(=C\c3ccc(-c4ccccc4)o3)C(=N)N21	46	-5%	-27%	-4%	/
SMILES	PNC inhibitor	IMPase Li cell	HPGD inh	ALDH1A1 inh	IMPase inh
Cc1ccc(C2CC(=O)Oc3ccc(C(C)(C)C)cc32)cc1 (centres undefined)	/	31%	-23%	-13%	/
COc1ccc(C(C[N+](=O)[O-])c2c(-c3ccccc3)cc3ccccn23)c(OC)c1 (centres undefined)	?	61%[38.3 µM]	22µM*	?	14
COc1ccc(Cc2nnc(NS(C)(=O)=O)s2)cc1	-27	21%[38.3 µM]	-15%	0%	0
Cc1ccc(NC(=O)c2cc(C)n(-c3cccc(C)c3)c2C)cc1	?	7%	25µM*	?	/
O=C(Nc1cc(C(F)(F)F)ccc1Cl)C(Sc1cccc[n+]1[O-])c1ccccc1 (centres undefined)	12	4%	-25%	?	/
CCCC[S@@](=N)(=O)CC[C@@H](N)C(=O)O	/	/	/	/	7
CCOCCCNC(=O)CCc1ccc(S(=O)(=O)Nc2ccc(C)cc2)cc1	/	3%	/	-15%	/
CSc1ccc(S(=O)(=O)Nc2ccc(S(=O)(=O)Nc3ccc(C)cc3)cc2)cc1	19	21%[38.3 µM]	-6%	8.9µM*	-11
Cc1cc(C(=O)NC(CC(C)C)C(=O)O)cc(C)c1[N+](=O)[O-] (centres undefined)	30	-3%	-19%	7.1µM*	/
O=C(NCc1ccco1)C1CCCCC1	/	6%	/	0%	/
COc1ccc(CCNC(=O)COC(=O)COc2ccc(C#N)cc2)cc1	/	-1%	/	6%	/
FC(F)(F)c1cc(CN2CCCC3(CCNCC3)C2)cc(C(F)(F)F)c1	/	-3%	-6%	-8%	/
Cc1ccc(NC(=O)c2cc(NC(=O)C3CC=CCC3C(=O)O)ccc2N2CCOCC2)cc1 (centres undefined)	?	2%[38.3 µM]	-10%	13µM*	6
FC(F)(F)c1cccc(NC(=S)NCc2ccccc2)c1	15	17%[38.3 µM]	28µM*	7%	11
COc1cccc(/C=C/C(=O)c2cccc([N+](=O)[O-])c2)c1	/	8%	/	?	/
CCOc1cc(C(=O)CCC(=O)OCC(=O)Nc2ccc(C)c(S(=O)(=O)N(C)C)c2)ccc1O	/	7%	/	28µM*	/
Cc1ccc(N2C(=O)CC(Sc3ncccc3C(=O)O)C2=O)cc1 (centres undefined)	/	2%	/	-14%	/
Cc1ccc(C(=O)NC(=S)NCC2CCCO2)cc1Br (centres undefined)	-15	14%	-11%	8.9µM*	/
Cn1nnnc1SCC(=O)N1CCN(C(=O)c2ccco2)CC1	/	0%	/	?	/
O=C(NCc1ccccc1Cl)c1cc2ccccc2o1	/	/	/	/	5
CCOC(=O)c1ccc(NC(=O)CN2C(=O)CSC2=O)cc1	-90*	-11%[38.3 µM]	-14%	?	-1
N=C1C(c2nc3ccccc3c(=O)[nH]2)=C(O)CN1CCO	26	7%[38.3 µM]	?	?	-1
COc1ccc(C(=O)Oc2ccc(C(=S)N3CCOCC3)cc2)cc1	/	-1%	/	7.1µM*	/
FC(F)(F)c1ccc(C2Nc3cccc4cccc(c34)N2)cc1	/	13%	/	?	/
O=C(NCc1cccc(CNC(=O)c2ccco2)c1)c1ccco1	?	-16%[38.3 µM]	14µM*	?	13
COc1ccccc1NS(=O)(=O)c1cc(NC(=O)c2sccc2C)ccc1N1CCCC1	/	10%	/	10µM*	/
O=C(/C=C/c1ccccc1)N1CCC(Cc2ccccc2)CC1	-3	/	/	6%	-19
